Inconclusive results are not listed. Where a structure was tested more than once in an assay, its records may differ in their call. Active and inactive are the calls of the source. How the source made its calls, unless noted: active means hit-call score of the fitted dose curve at least 0.9, where 1 is the maximum; inconclusive means response in the unintended direction; inactive means score below 0.9.
Legend:
[1] = target: Estrogen receptor (Homo sapiens) (UniProt P03372); experiment: CCTE_Deisenroth_AIME_384WELL_LUC_Active: CCTE's 384-well Estrogen Receptor Transactivation Assay with AIME metabolic competence (ERTA luciferase; metabolism positive), Deisenroth Lab (AID 2284030)
Sequence of Estrogen receptor (Homo sapiens) (P03372 whole entry, looked up): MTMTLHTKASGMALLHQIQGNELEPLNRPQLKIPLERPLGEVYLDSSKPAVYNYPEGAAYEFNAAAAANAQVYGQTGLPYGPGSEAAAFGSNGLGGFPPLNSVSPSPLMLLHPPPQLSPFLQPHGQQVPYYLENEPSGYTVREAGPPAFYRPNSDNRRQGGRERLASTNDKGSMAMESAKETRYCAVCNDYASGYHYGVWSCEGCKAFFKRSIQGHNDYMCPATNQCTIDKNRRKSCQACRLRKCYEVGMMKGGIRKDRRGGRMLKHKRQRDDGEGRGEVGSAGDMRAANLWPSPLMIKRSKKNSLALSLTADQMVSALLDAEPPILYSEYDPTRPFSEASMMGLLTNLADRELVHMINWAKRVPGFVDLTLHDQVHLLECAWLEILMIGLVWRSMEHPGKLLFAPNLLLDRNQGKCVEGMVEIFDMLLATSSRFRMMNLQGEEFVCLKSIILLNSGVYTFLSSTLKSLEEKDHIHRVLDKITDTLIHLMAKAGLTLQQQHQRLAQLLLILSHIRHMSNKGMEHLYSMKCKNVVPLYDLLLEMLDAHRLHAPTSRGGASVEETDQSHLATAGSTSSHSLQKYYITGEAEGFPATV
In short: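 In this metabolism-positive format, a 2-hour exposure to alginate-immobilized rat S9 precedes a 24 hour luciferase transactivation readout in VM7Luc4E2 cells. Dosing spans 10 concentrations from 0.002 to 200 uM.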

[2] = CCTE_Deisenroth_AIME_384WELL_CTox_Active: Cytotoxicity Assessment (CTOX) in CCTE's 384-well Estrogen Receptor Transactivation Assay with AIME metabolic competence (metabolism positive), Deisenroth Lab (AID 2284037);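 further: chemicals first conditioned 2 h by alginate-bound induced rat liver S9 before cells; activity means signal loss indicating cell death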
In short: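 Cytotoxicity in VM7Luc4E2 breast cells, 24 hour, measured as protease-substrate fluorescence loss, after 2-hour metabolic conditioning with induced rat hepatic S9 in alginate microspheres. Concentrations 0.002 - 200 uM, 10 points, bidirectional fitting.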

[3] = CCTE_Deisenroth_AIME_384WELL_CTox_Inactive: Cytotoxicity Assessment (CTOX) in CCTE's 384-well Estrogen Receptor Transactivation Assay without AIME metabolic competence (metabolism negative), Deisenroth Lab (AID 2284039);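 further: cell viability via live-cell protease substrate cleaved to fluorescent probe; cells exposed 24 h to medium preincubated 2 h with alginate-water beads without S9; loss of fluorescence signal means loss of viability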
In short: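 Metabolism-negative arm: chemicals (10-point, 0.002 - 200 uM) preincubated 2 h with alginate-water lids, medium moved onto VM7Luc4E2 cells for 24 h. Fluorescent live-cell protease readout; bidirectional curve fit.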

[4] = target: Estrogen receptor (Homo sapiens) (UniProt P03372); experiment: CCTE_Deisenroth_AIME_384WELL_LUC_Shift: CCTE's 384-well Estrogen Receptor Transactivation Assay with AIME metabolic competence data shift (ERTA luciferase; difference in metabolism positive and negative), Deisenroth Lab (AID 2284041; active means hit-call score of the fitted dose curve at least 0.9, where 1 is the maximum; inactive means score below 0.9;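 further: shift is response with S9 minus without S9 so positive means metabolism raised ER signal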)
In short: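 Test chemicals (0.002–200 uM, 10-point) were pre-incubated 2 h with alginate microspheres containing phenobarbital/beta-naphthoflavone-induced male Sprague Dawley rat liver S9 or water, then medium was transferred to VM7Luc4E2 cells for 24 h luciferase readout; shift = S9-positive minus S9-negative normalized response.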

[5] = CCTE_Deisenroth_AIME_96WELL_CTox_Active: Cytotoxicity Assessment (CTOX) in CCTE's 96-well Estrogen Receptor Transactivation Assay with AIME metabolic competence (metabolism positive), Deisenroth Lab (AID 2284028)
In short: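 Cytotoxicity in VM7Luc4E2 breast cells after 24 h exposure to medium from a 2 h metabolic pre-incubation with induced rat hepatic S9 in alginate microspheres; fluorescent live-cell protease readout, 10-point series 0.002–200 uM, n=4.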

[6] = CCTE_Deisenroth_AIME_96WELL_CTox_Inactive: Cytotoxicity Assessment (CTOX) in CCTE's 96-well Estrogen Receptor Transactivation Assay without AIME metabolic competence (metabolism negative), Deisenroth Lab (AID 2284029)
In short: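 Cytotoxicity in VM7Luc4E2 breast cells was scored as loss of fluorescent signal from a live-cell protease substrate 24 h after exposure, using bidirectional curve fitting. Test media came from a 2 h metabolism-negative pre-incubation (alginate-water, no hepatic S9) of compounds at 0.002-200 uM, with at least four replicates.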

[7] = CCTE_Shafer_MEA_dev_firing_rate_mean: CCTE's Neural Network Formation Assay for Mean Firing Rate, Shafer Lab (AID 2284031; active means hit-call score of the fitted dose curve at least 0.9, where 1 is the maximum; inactive means score below 0.9)
In short: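 Extracellular spike frequency, AUC over DIV 5–12 recordings, in rat cortical neuron MEA cultures dosed from plating; loss direction vs DMSO.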

[8] = CCTE_Shafer_MEA_dev_per_burst_spike_percent: CCTE's Neural Network Formation Assay for Percent of Spikes in a Burst, Shafer Lab (AID 2284032; active means hit-call score of the fitted dose curve at least 0.9, where 1 is the maximum; inactive means score below 0.9)
In short: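 Value is trapezoidal AUC over recordings on days 5, 7, 9 and 12 of the well-mean fraction of spikes falling in single-electrode bursts; rat cortical cultures exposed continuously from plating, treatment renewed DIV 5 and 9, fitted downward against DMSO.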

[9] = CCTE_Shafer_MEA_dev_active_electrodes_number: CCTE's Neural Network Formation Assay for Number of Active Electrodes, Shafer Lab (AID 2284040);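 on AC50: potency for loss of active electrodes versus DMSO so lower counts are hits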
In short: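 Developing rat cortical networks on MEAs, exposed DIV 0–12. Value is the AUC of active-electrode counts (≥5 spikes/min) from days 5, 7, 9, 12, relative to DMSO.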

[10] = CCTE_Shafer_MEA_dev_burst_rate: CCTE's Neural Network Formation Assay for Burst Rate, Shafer Lab (AID 2284042; active means hit-call score of the fitted dose curve at least 0.9, where 1 is the maximum; inactive means score below 0.9)
In short: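 Cells plated, treated day 0; recorded DIV 5, 7, 9, 12; fed and re-treated DIV 5, 9. Endpoint: bursts per recording time, active-electrode well mean, trapezoidal AUC, fitted in decreasing direction against DMSO baseline.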

Measured: AC50

Cc1cc(-c2ccc(N)c(C)c2)ccc1N
active: [1] 11.9 µM
inactive: [2] | [3] | [4]

c1cc2ccc3cccc4ccc(c1)c2c34
inactive: [5] | [6] | [1] | [7] | [8] | [2] | [9] | [4] | [10]
active: [3] 0.0782 µM

CCC(C)(c1ccc(O)cc1)c1ccc(O)cc1
inactive: [7] | [8] | [10]
active: [1] 0.927 µM | [2] 164 µM | [3] 189 µM | [9] 4.56 µM | [4] 0.107 µM

CCCN(CCC)N=O
inactive: [1] | [2] | [3] | [4]

COS(=O)(=O)OC
inactive: [1] | [2] | [4]

Clc1ccc(C(Cl)(Cl)Cl)cc1
inactive: [1] | [2] | [3] | [4]

Cc1cccc([N+](=O)[O-])c1
inactive: [1] | [2] | [3] | [4]

OCC(O)CO
inactive: [1] | [2] | [3] | [4]
active: [1] 0.0002 µM | [4] 0.00051 µM

O=S(=O)(O)C(F)(F)C(F)(F)C(F)(F)C(F)(F)C(F)(F)C(F)(F)F
active: [9] 3.97 µM
inactive: [1] | [7] | [8] | [2] | [3] | [9] | [4] | [10]

CCOCCOC(C)=O
inactive: [1] | [2] | [3] | [4]

O=C(O)C(F)(F)C(F)(F)C(F)(F)C(F)(F)C(F)(F)C(F)(F)C(F)(F)C(F)(F)F
active: [2] 146 µM | [3] 164 µM
inactive: [1] | [7] | [8] | [4] | [10]

c1ccc(-c2ccccc2)cc1
inactive: [2] | [3]
active: [1] 88 µM | [4] 80.7 µM

CN(C)CCO
inactive: [1] | [2] | [4]

C[C@]12CCC(=O)C=C1CC[C@@H]1[C@@H]2CC[C@]2(C)C(=O)CC[C@@H]12
inactive: [1] | [2] | [3] | [4]

CCC(=O)O[C@H]1CC[C@H]2[C@@H]3CCC4=CC(=O)CC[C@]4(C)[C@H]3CC[C@]12C
inactive: [1] | [2] | [3] | [4]

C=CC(=O)NCNC(=O)C=C
inactive: [1] | [2] | [4]
active: [3] 19.8 µM

ClC1=C(Cl)[C@]2(Cl)[C@@H]3[C@H]4C[C@H]([C@@H]5O[C@H]45)[C@@H]3[C@@]1(Cl)C2(Cl)Cl
active: [1] 2.76 µM | [4] 1.75 µM
inactive: [7] | [8] | [3] | [9] | [10]

O=C(N[C@H]1CN2CCC1CC2)c1cc2ccoc2cn1
inactive: [1] | [2] | [3] | [4]

Nc1ccc(-c2ccc(N)cc2)cc1
inactive: [1] | [2] | [3] | [4]

CCCCCCCCCc1ccc(O)cc1
active: [1] 26.3 µM | [2] 150 µM | [3] 146 µM | [4] 31.4 µM

COc1ccc(O)c(C(C)(C)C)c1
inactive: [1] | [7] | [8] | [2] | [4] | [10]

Cc1ccccc1CO[C@@H]1C[C@@]2(C(C)C)CC[C@]1(C)O2
inactive: [2]
